Among the test systems are NCI-H23 lung; NCI-H322M lung; HOP-62 NSCLC; NCI-H460 lung; HOP-92 NSCLC; NCI-H522 lung; A549/ATCC NSCLC; 786-0 renal; COLO 205 colon; DU-145 prostate; K-562 leukemia; MALME-3M melanoma; MDA-MB-231 breast; RXF 393 renal; SF-268 CNS; SF-295 CNS; SF-539 CNS; UACC-257 melanoma; M14 melanoma; HCT-15 colon.
What all share (experiment): NCI-60 one-dose screen, 48 h (100 = growth as untreated, 0 = no growth, -100 = all killed)
Common to all, as to conditions: 10 µM unless noted

The panel holds about 83,000 compounds, 20% with a hit somewhere; the sample as a whole holds those more often.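 Testing used 96-well plates and a 48-hour single-concentration exposure. Example: -40 means 40% of the starting cells died.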 A number with no mark means an inactive call. Calls of active or inactive are those of the source. How the source made its calls: active means growth percent below 10; inactive means the rest.

For `c1ccc2cc3c(Nc4ccc(N5CCOCC5)cc4)ccnc3cc2c1`, the growth in the assay on NCI-H23 lung is 95%; in the assay on NCI-H322M lung, 111%; in the assay with HOP-62 NSCLC it was 100%; in the assay on NCI-H460 lung, 86.5%; with HOP-92 NSCLC, 104%; with NCI-H522 lung, 97.5%. Besides, the growth is 85% in the assay on A549/ATCC NSCLC; 91.6% in the assay on 786-0 renal; 106% in the assay with COLO 205 colon; 97.2% in the assay with DU-145 prostate; 72.7% in the assay on K-562 leukemia; 98.1% in the assay on MALME-3M melanoma. Also, the growth with MDA-MB-231 breast is 91.3%; with RXF 393 renal, 92%; in the assay with SF-268 CNS it was 87.6%; in the assay with SF-295 CNS it was 98%; in the assay with SF-539 CNS, 92.4%; with UACC-257 melanoma, 108%. Also, the growth was 99.9% with M14 melanoma and 91.1% with HCT-15 colon.
Regarding `COc1ccc(Cn2c(Br)c3c(c2-c2cc(OC)c(OC)c(OC)c2)CCc2sc(NC(C)=O)nc2-3)cc1`, the growth in the assay with NCI-H23 lung was 66.1%; with NCI-H322M lung, 63%; in the assay on HOP-62 NSCLC, 60.3%; in the assay with NCI-H460 lung, 31.2%; in the assay with HOP-92 NSCLC, 65.5%; in the assay on NCI-H522 lung, 13.4%. Also, the growth is 52.8% in the assay with A549/ATCC NSCLC; 54.1% in the assay with 786-0 renal; 20.8% with COLO 205 colon; 66.7% in the assay with DU-145 prostate; 15.4% with K-562 leukemia; -6.05% (active) with MALME-3M melanoma. For the same compound, the growth was 62.6% in the assay on MDA-MB-231 breast; 32.3% with RXF 393 renal; 37.1% in the assay on SF-268 CNS; 3.53% (active) in the assay with SF-295 CNS; 23.1% in the assay on SF-539 CNS; 48% in the assay with UACC-257 melanoma. The values for the growth in the assay with M14 melanoma and in the assay with HCT-15 colon were 47.9% and 51.9%, respectively.
`COc1cc(C2C3=C(COC3=O)N(CCO)c3cc4c(cc32)CCC4)cc(OC)c1O` (stereo not given): the growth with NCI-H23 lung is 45.1%; in the assay with NCI-H322M lung, 53.1%; with HOP-62 NSCLC, 41.2%; in the assay on NCI-H460 lung, -22.7% (active); in the assay with HOP-92 NSCLC it was 97.5%; in the assay with NCI-H522 lung it was -24.5% (active). The growth was 18.1% with A549/ATCC NSCLC; 27% in the assay on 786-0 renal; 13.6% in the assay with COLO 205 colon; -25.8% (active) in the assay on DU-145 prostate; 14.7% with K-562 leukemia; 54.7% in the assay with MALME-3M melanoma. Further, the growth was 18% in the assay with MDA-MB-231 breast; -35.8% (active) in the assay with RXF 393 renal; 43.6% with SF-268 CNS; -2.29% (active) in the assay with SF-295 CNS; -22.6% (active) with SF-539 CNS; 36.2% in the assay on UACC-257 melanoma. For the same compound, the values for the growth with M14 melanoma and with HCT-15 colon were 1.16% (active) and 17.9%, respectively.
In the case of `CN1C(=O)N(C)C2(c3ccccc3)OC(=S)NC12c1ccccc1` (stereo not given), the growth is 99.3% in the assay with NCI-H23 lung; 92% in the assay with NCI-H322M lung; 90.1% in the assay on HOP-62 NSCLC; 112% in the assay on NCI-H460 lung; 101% with HOP-92 NSCLC; 90.4% in the assay on NCI-H522 lung. In addition, the growth in the assay with A549/ATCC NSCLC is 87.5%; with 786-0 renal, 96.2%; in the assay on COLO 205 colon, 107%; in the assay on DU-145 prostate, 94.4%; in the assay with K-562 leukemia it was 92.3%; with MALME-3M melanoma, 97%. The growth was 110% with MDA-MB-231 breast; 114% in the assay on RXF 393 renal; 88.9% in the assay on SF-268 CNS; 93.3% with SF-295 CNS; 92.5% with SF-539 CNS; 94.7% with UACC-257 melanoma. For the same compound, the growth with M14 melanoma was 95.7%; in the assay on HCT-15 colon, 100%.
For the compound `Cc1ccc(Cn2c(N3CCC(C(=O)NCc4cccs4)CC3)nc3ccccc32)cc1`, the growth in the assay with NCI-H23 lung is 85.2%; in the assay on NCI-H322M lung, 114%; with HOP-62 NSCLC, 85%; with NCI-H460 lung, 82.5%; in the assay on HOP-92 NSCLC it was 73.9%; in the assay with NCI-H522 lung it was 107%. Also, the growth is 95% in the assay on A549/ATCC NSCLC; 89.1% in the assay with 786-0 renal; 96.9% in the assay with COLO 205 colon; 72.8% in the assay on DU-145 prostate; -42.9% (active) in the assay on K-562 leukemia; 63.6% in the assay with MALME-3M melanoma. The growth was 71.3% in the assay on MDA-MB-231 breast; 80.7% in the assay on RXF 393 renal; 72.3% in the assay on SF-268 CNS; 97% in the assay with SF-295 CNS; 88% in the assay with SF-539 CNS; 119% in the assay on UACC-257 melanoma. Also, the results for the growth in the assay on M14 melanoma and in the assay on HCT-15 colon were 31.5% and 87%, respectively.
With `COc1ccc(CN2CCCC(C(=O)c3ccc(C(F)(F)F)cc3)C2)c(O)c1` (stereo not given), the growth in the assay with NCI-H23 lung was 37.3%; in the assay on NCI-H322M lung it was 80.6%; in the assay with HOP-62 NSCLC, 37.5%; in the assay with NCI-H460 lung it was 7.11% (active); with HOP-92 NSCLC, 36.5%; in the assay with NCI-H522 lung it was -36.6% (active). Moreover, the growth with A549/ATCC NSCLC is 32.3%; with 786-0 renal, 41.5%; in the assay with COLO 205 colon it was -23.1% (active); in the assay on DU-145 prostate, 50.6%; in the assay with K-562 leukemia it was 7.39% (active); in the assay on MALME-3M melanoma, 12.7%. The growth with MDA-MB-231 breast is 7.33% (active); in the assay on RXF 393 renal it was 20.4%; with SF-268 CNS, 30.5%; with SF-295 CNS it was -20.8% (active); in the assay with SF-539 CNS, 14.8%; in the assay with UACC-257 melanoma it was 40.1%. Further, the values for the growth with M14 melanoma and in the assay on HCT-15 colon were 18.9% and 25.7%, respectively.
`CCCCC(O)(c1ccc(Cl)cc1)C(CN1CCOCC1)c1ccc(Cl)cc1` (stereo not given): the growth is 31.2% with NCI-H23 lung; 70.8% in the assay on NCI-H322M lung; 60.1% in the assay on HOP-62 NSCLC; 19.4% in the assay on NCI-H460 lung; -3.36% (active) in the assay with HOP-92 NSCLC; 19.8% in the assay with NCI-H522 lung. Moreover, the growth in the assay with A549/ATCC NSCLC was 29.6%; in the assay on 786-0 renal it was 53.8%; in the assay on COLO 205 colon, 100%; in the assay on DU-145 prostate, 58.2%; with K-562 leukemia it was 17.9%; in the assay on MALME-3M melanoma it was 61.2%. The growth in the assay on MDA-MB-231 breast was 35.8%; in the assay with RXF 393 renal it was 18.5%; in the assay with SF-268 CNS it was 40.2%; with SF-295 CNS, 40.9%; with SF-539 CNS it was 68.8%; in the assay on UACC-257 melanoma, 39.4%. The growth is 28.6% with M14 melanoma and 34.9% with HCT-15 colon.
With `Fc1ccc(Oc2ccc(Nc3ncnc4onc(-c5ccccc5)c34)cc2)cc1`, the growth is 104% with NCI-H23 lung; 87.9% with NCI-H322M lung; 105% in the assay with HOP-62 NSCLC; 102% with NCI-H460 lung; 88.8% in the assay on HOP-92 NSCLC; 90.5% in the assay on NCI-H522 lung. Also, the growth with A549/ATCC NSCLC was 90.1%; in the assay with 786-0 renal, 97.3%; in the assay on COLO 205 colon it was 122%; in the assay on DU-145 prostate, 95.2%; with K-562 leukemia, 113%; with MALME-3M melanoma, 93.2%. Further, the growth in the assay on MDA-MB-231 breast is 70.7%; in the assay on RXF 393 renal, 115%; with SF-268 CNS, 83%; in the assay with SF-295 CNS, 99.7%; with SF-539 CNS it was 90.1%; in the assay on UACC-257 melanoma, 88.3%. Also, the growth with M14 melanoma is 104%; with HCT-15 colon, 103%.

The record behind these values is PubChem BioAssay (NCI).
